An excerpt weighted towards active compounds, which were near 27% of everything screened.
CYP2C9 act: human CYP2C9 activators, primary screen, biochemical, luminescence | recombinant CYP2C9, luciferin-H conversion; active compounds read high; factor 1 = untreated enzyme, 0 = blocked | activation factor at 5 µM | hit rate 1.4% among 96,000;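 active = activation factor of 2 or more for CYP2C9 at a 5 µM dose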;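 also: 0 = sulfaphenazole-blocked wells and 1 = vehicle-only wells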
CYP2C9 inhib: blockers of cytochrome P450 2C9 activity – biochemical, luminescence, ADME assay, primary screen; CYP2C9 Supersomes, luciferin-H conversion; inhibition, % at 5 µM; P11712; hit rate 20% among 96,000;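 active = blocking of liver enzyme CYP2C9 beyond about 50% at 5 µM, limit read from the data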
CYP2C19 inh: blockers of cytochrome P450 2C19 activity – biochemical, luminescence, ADME assay, primary screen; P33261; CYP2C19 Supersomes, luciferin-H EGE luminescence, 30 min; inhibition, % at 5 µM; hit rate 21% among 96,000; AID 778, 2007;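 active = CYP2C19 inhibition above a set limit at 5 µM in the primary screen, cut at about 50% in these data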;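 also: plate controls were negative control wells for no effect and 2.5 mM tranylcypromine positive control for full effect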
sEH inhibitor: soluble epoxide hydrolase inhibitors, primary screen, biochemical, human sEH; Bifunctional epoxide hydrolase 2 (Homo sapiens), P34913; recombinant human sEH enzymatic activity assay; inhibition, % at 2 µM; hit rate 0.34% among 91,000; AID 707, 2007; in the data active = inhibition above about 80%
Target sequence (P34913 whole entry, looked up): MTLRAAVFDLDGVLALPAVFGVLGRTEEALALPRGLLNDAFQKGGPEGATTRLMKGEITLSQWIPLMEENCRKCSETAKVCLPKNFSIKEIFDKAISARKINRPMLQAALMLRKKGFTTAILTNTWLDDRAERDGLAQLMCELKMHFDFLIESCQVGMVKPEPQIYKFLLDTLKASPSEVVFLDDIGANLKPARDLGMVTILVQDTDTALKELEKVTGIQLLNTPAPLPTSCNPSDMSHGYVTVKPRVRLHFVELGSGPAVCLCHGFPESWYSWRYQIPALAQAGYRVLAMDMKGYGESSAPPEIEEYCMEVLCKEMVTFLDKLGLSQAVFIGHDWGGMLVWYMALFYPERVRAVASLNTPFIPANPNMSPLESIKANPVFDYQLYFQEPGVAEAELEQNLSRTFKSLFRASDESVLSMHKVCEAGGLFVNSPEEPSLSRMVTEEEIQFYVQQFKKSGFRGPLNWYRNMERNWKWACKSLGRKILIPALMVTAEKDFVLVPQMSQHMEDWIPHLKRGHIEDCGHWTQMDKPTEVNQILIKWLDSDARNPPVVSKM
CYP2C19 activ: human CYP2C19 activators, primary screen, biochemical, luminescence; AID 1025, 2008; 96,000 tested, under 10 active; Cytochrome P450 2C19 (Homo sapiens), P33261; activation factor at 5 µM; recombinant CYP2C19, luciferin-H EGE luminescence; active compounds read high; 0 = fully inhibited enzyme, 1 = untreated enzyme;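 active = activation factor of at least 2 at 5 µM in the primary screen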;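 also: 0 = wells with 2.5 mM tranylcypromine and 1 = vehicle-only wells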
sEH act: soluble epoxide hydrolase activators, primary screen, biochemical, human sEH; AID 717, 2007; Bifunctional epoxide hydrolase 2 (Homo sapiens), P34913; purified human sEH enzymatic activity, activator screen; activation, % at 2 µM; hit rate 0.04% among 91,000; in the data active = activation above about 37%
* = called active by the depositor; · = no result given.

SMILES | CYP2C9 act | CYP2C9 inhib | CYP2C19 inh | sEH inhibitor | CYP2C19 activ | sEH act
CC(Sc1nc(N2CCCCC2)c2c(c1C#N)CCCC2)C(=O)O (stereo unspecified) | 0.1 | 90* | 31 | -13 | 0.7 | 14
COCCn1cc(C(=O)N2CCC(C)CC2)c2c3ccccc3n(C)c2c1=O | 1 | 4 | -7 | 1 | 1.1 | -2
CCCC(=O)Nc1nc(-c2ccc3c(c2)OCCO3)cs1 | 0.1 | 86* | 13 | -8 | 0.9 | 8
CCCOc1ccc(C(=O)N2CCCc3ccccc32)cc1 | 0.3 | 69* | 93* | -10 | 0.1 | 12
CN(C)CCCNCCCNC(=O)/C(=N\O)c1ccccn1 | · | · | · | -1 | · | 0
Cc1cccc(OCC(=O)NNC(=O)Nc2cccc(Cl)c2)c1C | 1 | -3 | 2 | -7 | 1 | 4
COC(=O)c1c(C)oc2ccc(N(C(=O)c3ccncc3)S(=O)(=O)c3ccccc3)cc12 | 0.2 | 77* | 91* | -16 | 0.1 | 16
CCn1nc(CC(=O)Nc2ccc(-n3cnnn3)c(C)c2)c2ccccc2c1=O | 0.7 | 26 | 25 | 93* | 0.7 | -92
CCOC(=O)C1=C(C)N(CCO)C(=O)NC1c1ccccc1 (stereo unspecified) | 0.7 | 27 | 40 | · | 0.6 | ·
O=S(=O)(NC(=NC1CCCC1)C(F)(F)F)c1ccccc1 | 1.4 | -41 | 66* | -9 | 0.3 | 7
O=C(NCCC1=CCCCC1)c1ccc(=O)oc1 | 0.9 | 14 | 56* | -3 | 0.4 | 2
Cc1noc(C)c1CSc1nnc(-c2c[nH]c3ccccc23)n1-c1ccc(Cl)cc1 | 1 | 0 | -7 | 0 | 1.1 | -2
COc1ccc2c(c1)S/C(=C\C(=O)c1ccncc1)N2C | 0.4 | 62* | 73* | 0 | 0.3 | 0
O=C(NCCCN1CCN(Cc2ccccc2)CC1)c1nnc(Cc2c(F)cccc2Cl)o1 | 0.4 | 56* | 34 | 4 | 0.7 | -6
CC(=O)c1c(C)[nH]c(C(=O)CSc2nc3ccc(C)cc3[nH]2)c1C | 0.1 | 94* | 90* | 6 | 0.1 | -3
Cc1ccc2[nH]c(=O)c3cc(C(=O)N(CCCOC(C)C)Cc4ccco4)sc3c2c1 | 0.4 | 58* | 37 | -17 | 0.6 | 14
O=C(c1cccs1)N1CCC(c2nc(-c3ccc(S(=O)(=O)N4CCOCC4)cc3)no2)CC1 | 0.4 | 62* | 18 | -8 | 0.8 | 10
Cn1c(NCc2ccco2)nc2c1c(=O)n(Cc1ccc(Br)cc1)c(=O)n2C | 1 | 0 | 6 | -1 | 0.9 | -3
CCCOc1ccc(NC2=CC(=O)CC(C)(C)C2)cc1 | 0.2 | 79* | 37 | -2 | 0.6 | 1
Cc1cccc(N(C(=O)Cn2nnc3ccccc32)C(C(=O)NC(C)(C)C)c2ccsc2)c1 (stereo unspecified) | 1 | -1 | 0 | -1 | 1 | 2
Cc1ccc(CNC(=O)CN2C(=O)COc3ccc(C)cc32)cc1 | 1.1 | -12 | 69* | 8 | 0.3 | -8
CC(C)n1c(SCC(=O)Nc2ccc3c(c2)OCO3)nc2c1c(=O)n(C)c(=O)n2C | 0.4 | 55* | 31 | -1 | 0.7 | 0
O=C(Nc1ccccc1Cc1ccccc1)C1CC(=O)N(c2ccc3c(c2)OCCO3)C1 (stereo unspecified) | 0.2 | 76* | 64* | -9 | 0.4 | 11
COc1ccc(C)cc1N(CC(=O)NC1CCCC1)C(=O)CCC(=O)Nc1cc(C)on1 | 0.6 | 40 | 29 | -18 | 0.7 | 16
Cn1c(C(=O)NCc2cccnc2)cc2sc(Cl)cc21 | 0.1 | 89* | 97* | · | 0 | ·
CCC1Oc2ccc(C)cc2N(CC(=O)N(Cc2ccc(C)o2)C2CC(C)(C)NC(C)(C)C2)C1=O (stereo unspecified) | · | · | · | -13 | · | 13
CCOC(=O)N1CCN(CC(=O)Nc2ccc(C)cc2)CC1 | 1.6 | -64 | 1 | 9 | 1 | -7
COC(=O)C(C(C)=O)C1=C/C(=N\S(=O)(=O)c2ccc(C)cc2)c2ccccc2C1=O (stereo unspecified) | 0.1 | 89* | 90* | -1 | 0.1 | -5
C=C1Cn2c(nnc2-c2ccc(Cl)cc2)S1 | 1.3 | -32 | 44 | -10 | 0.6 | 7
CN(Cc1c(F)cccc1Cl)c1nnnn1-c1ccccc1 | 0.7 | 35 | 100* | -10 | 0 | 11

Compound activity (PubChem BioAssay)
